Laboratory results: the supplement of paper PMC12494721
Where a name gives a salt, the structure may show the parent alone.

Tests used:
Settings in all cases: incubation time: 27 h, anaerobic, 37 °C;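 for the amine columns active = adjusted P below 0.05 in both replicates with a change the same way and a mean fold change under 0.8 or over 1.25; inactive = the rest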
[1] = tested on: Clostridium sporogenes DSM 1664; test: growth (OD595) fold change vs plate DMSO controls (fold change (ratio)); higher = more growth
In short: (§1)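 The 96-well mGAM cultures had been kept anaerobic for 27 h at 37 °C before being shaken and read at 595 nm. Blank subtraction, compound background correction with 20 µM compound solutions in water, and a calibration factor of 5 turned the readings into OD. Growth is given as the fold change versus the median of plate DMSO controls. Fold changes above 1.5 were set to NA, and the values are means of 2 biological replicates.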

[2] = tested on: Escherichia coli IAI1; test: as above
In short: as §1

[3] = tested on: Klebsiella aerogenes DSM 30053; test: as above
In short: as §1

[4] = tested on: Ruminococcus gnavus DSM 108212; test: as above
In short: as §1

[5] = tested on: Klebsiella aerogenes DSM 30053; test: fold change of Histamine concentration vs plate DMSO controls (fold change (ratio)); higher = more amine produced, active = hit call of the paper (significant change in both replicates, either direction)
In short: (§2)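 Amine values are fold changes relative to DMSO-only wells on the same plate. They derive from 27 h, 37 °C anaerobic mGAM cultures of four gut bacterial strains in 80 µL wells, dosed at 20 µM final, or 50 µM final for sweeteners. Extraction of the whole culture, LC–triple-quadrupole MS in dynamic MRM mode, external calibration curves and within-batch drift correction were used, with 2 biological replicates averaged.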

[6] = tested on: Clostridium sporogenes DSM 1664; test: fold change of Tryptamine concentration vs plate DMSO controls (fold change (ratio)); higher = more amine produced, active = hit call of the paper (significant change in both replicates, either direction)
In short: as §2

[7] = tested on: Ruminococcus gnavus DSM 108212; test: as above
In short: as §2

[8] = tested on: Escherichia coli IAI1; test: fold change of Putrescine concentration vs plate DMSO controls (fold change (ratio)); higher = more amine produced, active = hit call of the paper (significant change in both replicates, either direction)
In short: as §2

[9] = tested on: Klebsiella aerogenes DSM 30053; test: as above
In short: as §2

[10] = tested on: Escherichia coli IAI1; test: fold change of Cadaverine concentration vs plate DMSO controls (fold change (ratio)); higher = more amine produced, active = hit call of the paper (significant change in both replicates, either direction)
In short: as §2

[11] = tested on: Klebsiella aerogenes DSM 30053; test: as above
In short: as §2

[12] = tested on: Ruminococcus gnavus DSM 108212; test: fold change of 2-Phenylethylamine concentration vs plate DMSO controls (fold change (ratio)); higher = more amine produced, active = hit call of the paper (significant change in both replicates, either direction)
In short: as §2

| SMILES | growth [1] | growth [2] | growth [3] | growth [4] | fold change of Histamine concentration [5] | fold change of Tryptamine concentration [6] | fold change of Tryptamine concentration [7] | fold change of Putrescine concentration [8] | fold change of Putrescine concentration [9] | fold change of Cadaverine concentration [10] | fold change of Cadaverine concentration [11] | fold change of 2-Phenylethylamine concentration [12] |
| --- | --- | --- | --- | --- | --- | --- | --- | --- | --- | --- | --- | --- |
| CC(=O)Nc1ccccc1 [Acetanilide] (20 µM) | 1.1 | 0.998 | 1 | 0.941 | 1.01 (inactive) | 1.03 (inactive) | 1.02 (inactive) | 1.04 (inactive) | 1.02 (inactive) | 0.982 (inactive) | 1.01 (inactive) | 1.05 (inactive) |
| O=C(O)COCCN1CCN(C(c2ccccc2)c2ccc(Cl)cc2)CC1 (stereo not given) [Cetirizine dihydrochloride] (20 µM) | 1.02 | 1.07 | 1.04 | 0.959 | 0.94 (inactive) | 1.03 (inactive) | 1.01 (inactive) | 1.06 (inactive) | 0.997 (inactive) | 0.957 (inactive) | 1 (inactive) | 1.03 (inactive) |
| CC1=C(/C=C/C(C)=C/C=C/C(C)=C/C(=O)O)C(C)(C)CCC1 [Retinoic acid] (20 µM) | 1.05 | 0.973 | 1.1 | 1.04 | 0.947 (inactive) | 1.03 (inactive) | 1.03 (inactive) | 1.01 (inactive) | 1.02 (inactive) | 0.989 (inactive) | 1.01 (inactive) | 0.997 (inactive) |
| OC[C@@H](O)[C@@H](O)[C@H](O)[C@@H](O)CO [Sorbitol] (50 µM) | 1.06 | 0.929 | 0.967 | 1.1 | 1.03 (inactive) | 0.988 (inactive) | 0.966 (inactive) | 0.923 (inactive) | 0.869 (inactive) | 1.1 (inactive) | 1.06 (inactive) | 0.959 (inactive) |
| CC(C)CN(C[C@@H](O)[C@H](Cc1ccccc1)NC(=O)O[C@H]1CO[C@H]2OCC[C@H]21)S(=O)(=O)c1ccc(N)cc1 [Darunavir] (20 µM) | 1.14 | 1 | 1 | 0.966 | 1.05 (inactive) | 1.01 (inactive) | 0.863 (inactive) | 1.04 (inactive) | 0.998 (inactive) | 1.05 (inactive) | 0.996 (inactive) | 0.837 (inactive) |
| Cc1cn(-c2cc(NC(=O)c3ccc(C)c(Nc4nccc(-c5cccnc5)n4)c3)cc(C(F)(F)F)c2)cn1 [Nilotinib] (20 µM) | 0.888 | 1.07 | 1.11 | 1.02 | 0.924 (inactive) | 1.06 (inactive) | 0.879 (inactive) | 1 (inactive) | 1.01 (inactive) | 0.967 (inactive) | 1.01 (inactive) | 0.897 (inactive) |
| CC(=O)NS(=O)(=O)c1ccc(NC(=O)c2ccccc2C(=O)O)cc1 [Phthalylsulfacetamide] (20 µM) | 0.948 | 0.995 | 1.03 | 0.929 | 1.04 (inactive) | 1.05 (inactive) | 1.03 (inactive) | 1.03 (inactive) | 1.01 (inactive) | 1.02 (inactive) | 0.992 (inactive) | 1.02 (inactive) |
| CC(C)c1ccc2oc3nc(N)c(C(=O)O)cc3c(=O)c2c1 [Amlexanox] (20 µM) | 0.911 | 1.2 | 1.05 | 0.857 | 0.877 (inactive) | 1.07 (inactive) | 1.03 (inactive) | 1.1 (inactive) | 0.984 (inactive) | 0.957 (inactive) | 1.03 (inactive) | 1.02 (inactive) |
| CCN(CC)CCNC(C(=O)OCCC(C)C)c1ccccc1 (stereo not given) [Camylofine chlorhydrate] (20 µM) | 1.11 | 0.997 | 1.02 | 0.857 | 1.04 (inactive) | 0.953 (inactive) | 0.943 (inactive) | 0.998 (inactive) | 1 (inactive) | 0.985 (inactive) | 0.988 (inactive) | 0.94 (inactive) |
| CSc1nc2cc(Cl)c(Oc3cccc(Cl)c3Cl)cc2[nH]1 [Triclabendazole] (20 µM) | 0.189 | 1.07 | 0.985 | 0.767 | 1.04 (inactive) | 0.0552 (active) | 0.514 (active) | 0.907 (inactive) | 0.984 (inactive) | 1.01 (inactive) | 1.04 (inactive) | 0.671 (inactive) |
| O=C(NCCCN1CCOCC1)c1ccc(Cl)cc1 [Eprobemide] (20 µM) | 1.11 | 1.1 | 1.07 | 1.04 | 0.982 (inactive) | 1.02 (inactive) | 1.06 (inactive) | 0.929 (inactive) | 0.934 (inactive) | 0.942 (inactive) | 1.05 (inactive) | 1.12 (inactive) |
| CC1(C)OC(=O)NC1=O [Dimethadione] (20 µM) | 0.999 | 0.98 | 0.949 | 1.02 | 0.952 (inactive) | 1.03 (inactive) | 0.747 (inactive) | 1.02 (inactive) | 1 (inactive) | 1.01 (inactive) | 0.992 (inactive) | 0.853 (inactive) |
| COc1cc(/C=C/C(=O)N2CCN(CC(=O)N3CCCC3)CC2)cc(OC)c1OC [Cinepazide maleate] (20 µM) | 1.13 | 1.06 | 1.02 | 1.02 | 1.03 (inactive) | 1.07 (inactive) | 1.1 (inactive) | 1.01 (inactive) | 0.911 (inactive) | 0.933 (inactive) | 1.06 (inactive) | 1.14 (inactive) |
| COc1c(-c2ccc3cc(NS(C)(=O)=O)ccc3c2)cc(-n2ccc(=O)[nH]c2=O)cc1C(C)(C)C [Dasabuvir] (20 µM) | 1.04 | 0.964 | 1.01 | 0.849 | 0.969 (inactive) | 0.847 (inactive) | 0.747 (active) | 1.01 (inactive) | 0.999 (inactive) | 0.989 (inactive) | 0.99 (inactive) | 0.754 (inactive) |
| O=c1[nH]c(=O)n([C@H]2C[C@H](O)[C@@H](CO)O2)cc1C(F)(F)F [Trifluridine] (20 µM) | 1.14 | 1.04 | 0.99 | 0.913 | 1.09 (inactive) | 1.02 (inactive) | 1.07 (inactive) | 0.948 (inactive) | 0.972 (inactive) | 1.04 (inactive) | 0.975 (inactive) | 1.11 (inactive) |
| CC(C)(C)C(O)/C=C/c1ccc2c(c1)OCO2 (stereo not given) [Stiripentol] (20 µM) | 1.04 | 1.03 | 1 | 0.89 | 1.03 (inactive) | 0.927 (inactive) | 1.04 (inactive) | 1.01 (inactive) | 1.01 (inactive) | 1.03 (inactive) | 0.985 (inactive) | 0.981 (inactive) |
| O=C(O)CSCC(=O)NC1CCSC1=O (stereo not given) [Erdosteine] (20 µM) | 1.04 | 1.07 | 1.03 | 1.04 | 0.984 (inactive) | 0.962 (inactive) | 1.01 (inactive) | 0.971 (inactive) | 1 (inactive) | 0.993 (inactive) | 0.993 (inactive) | 0.988 (inactive) |
| Cc1cc2nc3c(=O)[nH]c(=O)nc-3n(C[C@H](O)[C@H](O)[C@H](O)CO)c2cc1C [Riboflavine] (20 µM) | 1.09 | 0.982 | 0.997 | 0.982 | 0.984 (inactive) | 1 (inactive) | 1.08 (inactive) | 0.989 (inactive) | 0.964 (inactive) | 1.01 (inactive) | 0.994 (inactive) | 1.15 (inactive) |
| COc1ccc(CC(C)NCC(O)c2ccc(O)c(NC=O)c2)cc1 (stereo not given) [Formoterol fumarate] (20 µM) | 1.13 | 1.21 | 1.11 | 1.3 | 0.864 (inactive) | 1.03 (inactive) | 1.1 (inactive) | 1.03 (inactive) | 0.951 (inactive) | 0.91 (inactive) | 1.09 (inactive) | 1.11 (inactive) |
| CCCSS/C(CCO)=C(/C)N(C=O)Cc1cnc(C)nc1N [Prosultiamine] (20 µM) | 0.945 | 1.01 | 0.993 | 0.919 | 0.951 (inactive) | 1.09 (inactive) | 1.09 (inactive) | 0.949 (inactive) | 0.98 (inactive) | 0.958 (inactive) | 0.984 (inactive) | 1.16 (inactive) |
| COc1ccc(/C=C/C(=O)Nc2ccccc2C(=O)O)cc1OC [Tranilast] (20 µM) | 1.04 | 1.07 | 1.19 | 1.08 | 0.89 (inactive) | 0.993 (inactive) | 1.01 (inactive) | 0.977 (inactive) | 0.994 (inactive) | 0.995 (inactive) | 1.02 (inactive) | 0.981 (inactive) |
| Cc1onc(-c2ccccc2)c1-c1ccc(S(N)(=O)=O)cc1 [Valdecoxib] (20 µM) | 0.979 | 0.98 | 0.973 | 0.87 | 1.08 (inactive) | 0.955 (inactive) | 0.961 (inactive) | 1.07 (inactive) | 0.983 (inactive) | 1.03 (inactive) | 0.972 (inactive) | 0.92 (inactive) |
| COCCOC(=O)C1=C(C)NC(C)=C(C(=O)OC/C=C/c2ccccc2)C1c1cccc([N+](=O)[O-])c1 (stereo not given) [Cilnidipine] (20 µM) | 1.19 | 0.996 | 1.16 | 0.973 | 0.989 (inactive) | 0.918 (inactive) | 0.945 (inactive) | 1 (inactive) | 1.01 (inactive) | 0.982 (inactive) | 1.03 (inactive) | 0.905 (inactive) |
| CC1(C)S[C@@H]2[C@H](NC(=O)[C@H](N)c3ccc(O)cc3)C(=O)N2[C@H]1C(=O)O [Amoxicillin] (20 µM) | 0 | 0.796 | 0.828 | 0.198 | 1.1 (inactive) | 0.0237 (active) | 0.0355 (active) | 3.1 (active) | 1.05 (inactive) | 1.41 (inactive) | 1.06 (inactive) | 0.0375 (active) |
| O=C1CC[C@@H](C(=O)N2CSC[C@H]2C(=O)O)N1 [Pidotimod] (20 µM) | 1.31 | 0.987 | 1.02 | 1.09 | 0.983 (inactive) | 0.982 (inactive) | 1.02 (inactive) | 0.979 (inactive) | 0.992 (inactive) | 1.01 (inactive) | 0.999 (inactive) | 1.04 (inactive) |
